Sampled rows, rich in hits. Any-hit rate of the full collection: about 3.2%.
VACV mCherry inh: vaccinia inhibition (mCherry reporter); 0.63% of 310,000 active; Potency, µM (series often up to 36.5 µM), for the others: at the highest dose activity change, negative = inhibition, actives largely listed as inhibitors; AID 720579; Vaccinia virus mCherry reporter infection, fluorescence; calls by dose curve; tested in A549 cells; further: nearly all actives have a fitted effect of over 35% in size
LASV entry inh: blocks Lassa virus binding to or entry into cells; Lassa virus pseudotype entry inhibition, cell reporter; 1.2% of 300,000 active; Potency, µM (titrated, usually from 37.9 µM), for inactives: top-dose activity change, negative = inhibition, most hits filed as inhibitors; calls by dose curve; tested in HEK293 cells; further: nearly all actives have a fitted effect of over 50% in size
Marburg entry inh: inhibitors of Marburg virus binding or cell entry. Marburg virus pseudotyped entry inhibition, cell reporter. Potency, µM (titrated, usually from 37.8 µM), for inactives: at the top dose activity change, negative = inhibition, usual class: inhibitors. 1.8% of 300,000 active; calls by dose curve; tested in HEK293 cells
Vaccinia Venus: inhibitors of vaccinia virus (Venus reporter); Potency, µM (titrated, usually from 36.5 µM), for the others: at the top dose activity change, negative = inhibition, usual class: inhibitors; 0.46% of 330,000 active; Vaccinia virus Venus reporter expression, fluorescence; calls by dose curve; tested in A549 cells; further: nearly all actives have a fitted effect of over 30% in size
FMDV inh: blocks foot and mouth disease virus | FMDV antiviral cell-based qHTS | Potency, µM (series often up to 57.9 µM), for inactives: at the top dose activity change, negative = inhibition, usual class: inhibitors | 1.2% of 410,000 active | AID 1159524; calls by dose curve; tested in HEK293T cells; further: read-out not given here; nearly all actives have a fitted effect of over 45% in size
* marks the source's active call; other numbers are inactive results; i = inactive; ? = inconclusive; . = no result shown; ! = repeats disagree; [ ] = another dose, or the depositor's remark. On the % scale 0 is the no-effect control and ±100 the full control effect; potency means the concentration at half of the fitted maximal effect.

SMILES	VACV mCherry inh	LASV entry inh	Marburg entry inh	Vaccinia Venus	FMDV inh
CCOc1ccc(S(=O)(=O)N2CCN(C(=O)c3cc(C4CC4)nn3-c3ccccc3)CC2)cc1	-28%	-28%[46.1 µM]	?	?	?
CC1CCN(CCCCOc2ccc(Cl)cc2)CC1	0%	6%[46.1 µM]	7.9µM*	-22%	-9%
COc1ccc(/C=C/C(=O)c2ccc3c4c(cccc24)CC3)cc1OC	?	?	?	?	18µM*
O=C(NCCc1ccc(Cl)cc1)c1ccc2c(c1)N(Cc1c(F)cccc1Cl)C(=O)CS2	-10%	-2%[46.1 µM]	-12%[46.1 µM]	-7%	?
CC1CC(C)(C)NC(=S)N1CCC(=O)Nc1ccc2c(c1)OCCO2 (stereo not given)	?	3.5µM*	11µM*	?	?
COc1ccc(C2C(C#N)=C(N)Oc3cc(N)ccc32)cc1 (stereo not given)	.	.	.	.	9%
CC(C)Cc1nc(N2CCN(C(=O)c3ccco3)CC2)c(C#N)c2c1CCC2	-20%	?	?	-13%	25µM*
O=c1c2cc(NC(=S)NCCCN3CCC(Cc4ccccc4)CC3)ccc2nc2n1CCCCC2	-21%	?	7.1µM*	?	-21%
Clc1ccc(Cl)c(OCCCCN2CCNCC2)c1	-7%	?	11µM*	-20%	-6%
Cc1ccc(C(=O)Nc2nc(-c3ccccn3)cs2)s1	.	.	.	.	-13%
O=C(NNC(=O)C12CC3CC(CC(C3)C1)C2)c1ccccn1	10µM*	7.9µM*	10µM*	?	?
COc1cccc(CC2(CO)CCCN(C/C=C/c3ccccc3OC)C2)c1 (stereo not given)	.	.	.	.	-20%
COc1cc(/C=C/c2[nH]c(=O)[nH]c(=O)c2[N+](=O)[O-])ccc1OCCC(C)C	-7%	?	-30%[46.1 µM]	-4%	28µM*
CCOC(=O)N1CCN(c2nc3ccc(C)cc3n3cnnc23)CC1	.	.	.	.	3%
C=C(C)COc1ccc(-c2[nH]ncc2-c2ccc(OC)cc2)c(O)c1	.	.	.	.	-13%
CCc1noc(C)c1C(=O)Oc1ccc(N(C)S(=O)(=O)c2ccccc2)cc1	-21%	?	?	-15%	18µM*
COCc1cc(CN2CCCC2)c(O)c2ncccc12	14µM*	?	26µM*	?	.
Cc1cc(C)c(NC(=O)COC(=O)c2cccc3c2C(=O)c2ccccc2C3=O)c(C)c1	?	?	?	-30%	-2%
CCCCNS(=O)(=O)c1ccc(NC(=O)C(Sc2ccccc2)c2ccccc2)cc1 (stereo not given)	?	9.2µM*	?	10µM*	0%
Cc1cc(C)cc(N(C(=O)c2sc(C)nc2C)C(C(=O)NCc2ccco2)c2ccccc2)c1 (stereo not given)	-22%	?	?	-12%	.
Cc1ccc(Cn2nnc3c(=O)[nH]c(C4CCN(S(=O)(=O)c5cc(C)ccc5C)CC4)nc32)cc1	-13%[1.46 µM]	14µM*	?	?	?
CCOC(=O)c1ccc(-n2c(CCC(=O)O)ccc2-c2ccc(Br)cc2)cc1	-1%	-13%[46.1 µM]	-2%[46.1 µM]	-2%	-13%
COc1ccc(C[C@H]2CN3C(=NC[C@H]3Cc3ccccc3)N2CCNC(=O)c2ccc(C)c(Br)c2)cc1	?	.	.	14µM*	?
C#CCCCO/N=C1\C[C@@H](O)[C@@H](O)[C@@H]2[C@@H]3C(=O)N(C4CCCCC4)C(=O)[C@@H]3CC[C@@H]12	.	.	43%[14.2 µM]	.	.
CC1(C)CC(N2CCN(Cc3ccccc3)CC2)=CC(=[N+]2CCCCC2)C1	i	?	6.5µM*	-20%	?
SMILES	VACV mCherry inh	LASV entry inh	Marburg entry inh	Vaccinia Venus	FMDV inh
COC(=O)[C@@]12OC[C@]34[C@H]([C@@H](O)[C@@H]1O)[C@@]1(C)C(=O)C(O[C@@H]5OC(CO)[C@@H](O)[C@@H](O)[C@@H]5O)=C[C@@H](C)[C@@H]1C[C@H]3OC(=O)[C@H](OC(=O)/C=C(\C)C(C)(C)OC(C)=O)[C@@H]24 (stereo not given in full)	8.9µM*	.	.	8.9µM*	0%
CCN(CC)c1ccc(C=C(c2nnnn2-c2ccccc2)c2nnnn2-c2ccccc2)cc1	-19%	2.5µM*	?	-12%	0%
CCNC(=O)C1CCCN(C(=O)c2ccc(C(F)(F)F)cc2)CC1 (stereo not given)	13%	.	.	6%	-17%
COc1cccc(-c2cc(NC=O)c3ncc(-c4ccc(OC)c(OC)c4)n3c2)c1	?	.	.	?	-27%
Brc1ccc(-[n+]2c(-c3ccccc3)cc(-c3ccccc3)cc2-c2ccccc2)cc1	0%	.	.	?	?
O=C(CSc1nc(-c2cccs2)cc(C(F)(F)F)n1)Nc1cc(OCC(F)(F)F)cc([N+](=O)[O-])c1	-6%	?	7.1µM*	-30%	?
O=C1CC(=O)OC(c2ccc([N+](=O)[O-])cc2)O1	13µM*	.	.	13µM*	10µM*
Cc1cc2c(c(-c3ccc4nc(C)ccc4c3)c1)OC(CNC(=O)Cc1ccn(C)c1)C2 (stereo not given)	-25%	.	.	-15%	5%
CCN(C[C@H]1N[C@@](CC)(C(=O)OC)[C@H]2C(=O)N(C)C(=O)[C@@H]12)S(=O)(=O)c1ccc(F)cc1	i	.	.	?	-10%
CCC(C)Sc1ccc(-c2nc3ccc(C)cn3c2NC2CCCCC2)cc1 (stereo not given)	8.9µM*	.	.	?	-12%
Cc1ccc(NC(=S)NCc2ccccc2)cc1[N+](=O)[O-]	?	16µM*	7.1µM*	-23%	19%
CCc1nc2c(c(SC)nn2-c2ccccc2)c(N)c1C(=O)OC	i	-5%	-4%	-8%	-10%
CC(=O)Nc1c(Br)cc2c(c1Br)C(=O)c1ccccc1-2	0%	11%	16%	-10%	-7%
COc1cc(NS(=O)(=O)c2ccc(NC(=O)c3ccc(C(C)=O)cc3)cc2)nc(OC)n1	-13%	-1%[46.1 µM]	.	-10%	0%
CCN1CCc2nc3sc(C(=O)Nc4cccc(Cl)c4C)c(N)c3cc2C1	?	4%[46.1 µM]	?	-26%	14µM*
O=C(Nc1ccc2nc3n(c(=O)c2c1)CCCCC3)c1c(F)ccc([N+](=O)[O-])c1F	?	?	7.1µM*	?	10µM*
Cc1nc2cccnc2n1-c1cccc(C(=O)NCCc2ccc(Cl)cc2)c1	-23%	-8%[46.1 µM]	.	-21%	?
Cc1c(C(=O)N2CC3CCC2C3)sc2ncnc(NCCc3c[nH]c4ccccc34)c12 (stereo not given)	?	.	.	-25%	?
Cc1ccc(NC(=O)CCCSc2ccccc2)cc1S(=O)(=O)N1CCOCC1	?	?	?	-20%	28µM*
COc1cccc(C(=O)c2cn(CC(=O)Nc3cccc(Cl)c3C)c3nc(C)ccc3c2=O)c1	-15%	19%[46.1 µM]	.	-3%	-24%
Cc1[nH]n(-c2ccccc2)c(=O)c1/C=N/Nc1nncc(-c2ccccc2)n1	4µM*	4.1µM*	4.1µM*	?	.
CN(C)CC/C=C1/c2ccccc2COc2ccccc21	-18%	.	.	-9%	-8%
COc1ccc(CCNc2oc(COc3ccccc3Cl)nc2C#N)cc1OC	-28%	.	.	-22%	20µM*
CCCNC(=O)c1ccc(-c2nc(CS(=O)(=O)c3ccc(C)cc3)c(C)o2)cc1	10%	-1%[46.1 µM]	.	-3%	-5%
CN(c1ccc(-c2csc(NC(=O)C3CC(=O)N(Cc4ccco4)C3)n2)cc1)S(C)(=O)=O (stereo not given)	.	.	.	.	22µM*
Fc1ccc(-n2ncc3c(N4CCC(Cc5ccccc5)CC4)ncnc32)cc1	6%	?	.	-3%	6%
CC(C)[C@H]1COCCS(=O)(=O)N1Cc1ccccc1F	?	.	.	1µM*	-9%
